D1 antag – Antagonist of Human D 1 Dopamine Receptor: qHTS. D(1A) dopamine receptor (Homo sapiens), P21728. 360,000 tested, 3.2% active. activity change, negative = inhibition, % at 10 µM. AID 504652, 2011. HEK293 TREx D1 cells, calcium flux, dopamine EC80; stronger effect = lower value; in the data active = activity change below about -30%
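Tetracycline-induced HEK293 T-REx cells with force-coupled D1 receptor were loaded with a no-wash calcium dye. Compound was added after a 10 s baseline and read kinetically for 180 s; EC80 dopamine was then added and calcium flux followed another 180 s.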
D1 agonist – Allosteric Agonists of the Human D1 Dopamine Receptor: qHTS; HEK293 T-REx D1 cells, calcium flux, agonist mode; activation, % at 2 µM; 360,000 tested, 1% active; AID 504660, 2011
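Agonism was scored from calcium flux recorded over 180 s (1 read/s) after pintool compound addition, following a 10-cycle baseline. Cells were inducible force-coupled HEK293 TREx D1, plated overnight at 30 C and loaded with no-wash calcium dye.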
TRHR enhancer – qHTS for Small Molecule Agonists and Allosteric Enhancers of Human TRH Receptor: Primary Screen for Enhancers. 360,000 tested, 0.66% active. AID 493056, 2011. TRHR cells, fluo-8 calcium fluorescence, EC20 TRH enhancement. Thyrotropin-releasing hormone receptor (Homo sapiens), P34981. enhancement, % at 2 µM; in the data active = enhancement above about 30%
Target sequence (P34981 whole entry, looked up): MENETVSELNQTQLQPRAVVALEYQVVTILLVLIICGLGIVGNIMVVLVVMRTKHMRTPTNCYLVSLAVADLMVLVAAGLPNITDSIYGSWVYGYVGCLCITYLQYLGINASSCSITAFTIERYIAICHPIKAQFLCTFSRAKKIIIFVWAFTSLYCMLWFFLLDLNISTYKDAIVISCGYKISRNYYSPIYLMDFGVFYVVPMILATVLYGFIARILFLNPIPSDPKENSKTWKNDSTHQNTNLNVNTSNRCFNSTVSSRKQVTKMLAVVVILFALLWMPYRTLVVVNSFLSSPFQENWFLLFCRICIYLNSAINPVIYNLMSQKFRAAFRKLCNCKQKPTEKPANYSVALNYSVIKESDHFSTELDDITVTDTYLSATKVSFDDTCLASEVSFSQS
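TRHR-expressing cells loaded with fluo-8 calcium dye were read kinetically (ex 480/em 530) during compound addition, then stimulated with an EC20 of TRH (10 nM final). Enhancement of the Gq-mediated intracellular calcium response was scored.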
D1 potentiator – Potentiators of Human D1 Dopamine Receptor: qHTS; D(1A) dopamine receptor (Homo sapiens), P21728; HEK293 TREx D1 cells, calcium flux, dopamine EC20 potentiation; potentiation, % at 10 µM; 360,000 tested, 0.036% active; AID 504651, 2011; in the data active = potentiation above about 30%
TRHR ag – qHTS for Small Molecule Agonists and Allosteric Enhancers of Human TRH Receptor: Primary Screen for Agonists; Thyrotropin-releasing hormone receptor (Homo sapiens), P34981; TRHR cells, calcium flux fluo-8, FDSS agonist mode; activation, % at 2 µM; 360,000 tested, 0.18% active; AID 493084, 2011
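Read-out: compound-evoked intracellular calcium rise in TRHR cells, fluo-8 dye, kinetic FDSS fluorescence at 1 s/cycle following a 10-cycle baseline. Cells cultured overnight before dye loading (30 min–1.5 h, RT).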
Each line names hits and unclear results; the compound was inactive in the other large screens. A selection: hits, their analogues and other compounds. The true share with any hit is near 4.7%. Rule as the data show it, unless noted: active = activation above about 30%; inactive = the rest.

CC(=O)NCC(=O)OCc1ccc([N+](=O)[O-])cc1	none
N/C(=N\S(=O)(=O)c1cc(C(F)(F)F)cc(C(F)(F)F)c1)c1ccncc1	none
CCOc1ccc(CCNC(=O)c2cc3sc(CC)cc3n2C)cc1OCC	none
Cc1ccccc1NC(=O)C1CCCN(C(=O)Nc2ccc(F)cc2)C1 (configuration not stated)	none
N=C1SC(c2ccccc2)C(=O)N1c1ncc(Cc2ccccc2Cl)s1 (configuration not stated)	D1 antag -43
NS(=O)(=O)c1ccc(CCNCc2ccccc2OCc2ccc(F)cc2)cc1	D1 antag -40.1, D1 agonist 41.3
O=C(COC(=O)c1cnccn1)c1ccc(C2CCCCC2)cc1	TRHR enhancer 34
O=C(CNc1cc([N+](=O)[O-])ccc1NCCO)Nc1cccc(S(=O)(=O)N2CCCCC2)c1	none
CC1CCCCN1S(=O)(=O)c1ccc2[nH]c(=O)cc(C(=O)NCCCN3CCCCCC3)c2c1 (configuration not stated)	none
CCCS(=O)(=O)c1c(S(=O)(=O)CCC)c2cnccn2c1C(=O)c1ccc(Cl)cc1	TRHR enhancer 33
COc1ccccc1Nc1c2c(nc3ccc(NC(=O)c4cccc(F)c4)cc13)CCCC2	none
CCCNC(=O)Nc1nc2ccccc2s1	D1 antag -72
Cc1ccc(-c2nc(N)c3c(-c4ccc(C)cc4)nn(C(C)(C)C)c3n2)cc1	D1 antag -46
COc1ccccc1NC(=O)CSc1oc(-c2ccccc2)nc1S(=O)(=O)c1ccccc1	none
CCn1c(SCC(=O)Nc2ccc3c(c2)OCO3)nnc1-c1cnccn1	D1 antag -32
Cc1cccc(CC(=O)c2c[nH]c3ccccc23)c1	TRHR enhancer 30.7
C[C@]12CCC(=O)C=C1C=C[C@@H]1[C@@H]2CC[C@@]2(C)[C@H]1CC[C@@]21CCC(=O)O1	D1 antag -34
Cc1cc(C)c(NC(=O)Cn2c(=O)n(Cc3ccco3)c(=O)c3ccc(C(=O)NC4CCCC4)cc32)c(C)c1	TRHR enhancer 54.8
C/C(=N\NC(=S)NCc1ccccc1)c1ccc(Br)cc1	none
COc1ccccc1N(C)S(=O)(=O)c1ccc(C(=O)Nc2ncc(C)s2)cc1	none
COc1cccc(-c2nnc(SCC(=O)NC3CCS(=O)(=O)C3)n2C)c1 (configuration not stated)	D1 antag -35
CSCCC(NC(=O)c1ccccc1Cl)C(=O)N(C)CC(=O)Nc1ccc(N2CCOCC2)cc1 (configuration not stated)	none
CCOc1ccccc1CN1CCN(Cc2cc(=O)c3ccccc3[nH]2)CC1CCO (configuration not stated)	D1 antag -36
COc1cn(-c2ccccc2)nc1C(=O)Nc1ccc(C)cc1	D1 agonist 33.9
CC(NC(=O)c1cc2sccc2n1C)c1ccc2c(c1)OCCO2 (configuration not stated)	none
O=C(Nc1cccc2cccnc12)OC(Cl)(Cl)Cl	none
CCOC(=O)C1=C(C)NC(SCC(=O)Nc2cc(C)on2)=C(C#N)C1c1cccs1 (configuration not stated)	D1 antag -48.2
COC(=O)COc1ccc2c(c1)O/C(=C\c1ccco1)C2=O	none
CCCN1C(=O)C2(c3ccccc31)c1c(oc3ccc(F)cc3c1=O)C(=O)N2CCCOC(C)C (configuration not stated)	none
Cc1ccc(C)c(NC2=NC3(CCCCC3)N=C(N)N2)c1	none
COc1ccccc1CN1C2CCCC1CC(NC(=O)/C=C/c1ccccc1)C2 (configuration not stated)	TRHR enhancer 32.3
O=C(Nc1ccc(OCC(F)(F)C(F)F)cc1)c1ccncc1	D1 antag -31.8
CC1CCc2[nH]nc(C(=O)O)c2C1 (configuration not stated)	D1 antag -47.1
CCCNC(=O)C1CCC(Cn2c(=O)c3sccc3n(Cc3cccc(OC)c3)c2=O)CC1 (configuration not stated)	TRHR enhancer 53
CCCn1c(-c2ccc(S(=O)(=O)N3CCOCC3)cc2)csc1=Nc1ccc(OCC)cc1	none
O=C(Cn1nnc(-c2ccc(C(F)(F)F)cc2)n1)NCCc1ccccc1	none
Cc1c(C(=O)NCC2CCCO2)oc2ccccc12 (configuration not stated)	D1 antag -31 (no result: D1 potentiator)
O=C(NCc1ccc(F)cc1)C1CCCN(C(=O)Nc2ccc(F)cc2)C1 (configuration not stated)	D1 antag -86
CCn1cc(CN2CCc3c([nH]c4ccccc34)C2c2cccc(OC)c2)c(C)n1 (configuration not stated)	D1 antag -35
COc1ccc(CNC(=O)COC(=O)c2n[nH]c3ccccc23)cc1	none
CC1CCCN(C(C(=O)Nc2ccc3c(c2)OCO3)c2ccccc2)C1 (configuration not stated)	none
COc1ccc(CN=C2Nc3ccccc3CS2)cc1	D1 antag -32
COc1cccc(C2CC(c3cccc(Br)c3)n3ncnc3N2)c1 (configuration not stated)	D1 antag -57
CCC(=O)N1CCc2cc(Br)cc(S(=O)(=O)NCCc3cccc(C)c3)c21	none
COc1ccc(OCC(=O)NCCNC(=O)c2cccnc2)cc1	D1 antag -31.9 (no result: D1 potentiator)
CCNC(=O)c1ccc2nc(CCc3ccccc3)oc2c1	none
Cc1ccc(-c2nc(S(=O)(=O)c3ccc(C)cc3)c(SCC(=O)NC3CCCCC3)o2)cc1	none
Cc1ccc(N(C(=O)Cn2nnc(-c3ccc(F)cc3)n2)C(C(=O)NC(C)(C)C)c2ccncc2)cc1 (configuration not stated)	none
CC(C)(C)c1ccc(-c2nnc(-c3ccccc3NC(=O)c3ccc(F)cc3F)o2)cc1	none
COc1ccc(Cl)cc1NC(=O)COC(=O)CCCN1C(=O)c2ccccc2C1=O	D1 antag -32.6
COc1ccc(C(CNC(=O)c2ccc(-n3cnnn3)cc2)N2CCOCC2)cc1 (configuration not stated)	D1 antag -47
c1cncc(CNc2ncnc3sc4c(c23)CCC4)c1	D1 antag -43.4
COc1ccc(CCN2CCCC(CN(C)C(=O)c3ccoc3)C2)cc1 (configuration not stated)	none
CC(C)(C)c1ccc(-n2nc(C#N)c(Cl)cc2=O)cc1	D1 antag -40.8
COc1ccc(/C=N/NC(=O)c2ccc(-n3cnnn3)cc2)cc1	D1 antag -65
COc1cc(OC)c(NC(=O)C2=C(C)C(=O)OC23CCCCCC3)cc1Cl	D1 antag -70

Bioassay records deposited in PubChem BioAssay by National Center for Advancing Translational Sciences (NCATS).
